The source of these data is PubChem BioAssay (NCI).

Compounds without any hit were thinned out: in the full panel of roughly 83,000, 20% have a hit.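 Plates (96-well) were seeded with cells, treated with compound at one concentration, and incubated for 48 hours before percent growth was determined.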 Unmarked numbers belong to inactive results. The source made the active and inactive calls. The calls were made as follows: active = growth percent below 10; inactive = the rest.

Test systems include SR leukemia; OVCAR-8 ovarian; OVCAR-5 ovarian; OVCAR-4 ovarian; SK-OV-3 ovarian; OVCAR-3 ovarian; HS 578T breast; NCI/ADR-RES ovarian; T-47D breast; BT-549 breast; MDA-MB-435 melanoma; SW-620 colon; MCF7 breast; HCT-116 colon; HCC-2998 colon; KM12 colon; RPMI-8226 leukemia; IGROV1 ovarian.
What all share (test): NCI-60 one-dose screen, 48 h (100 = growth as untreated, 0 = no growth, -100 = all killed)
Details in all cases: 10 µM unless noted

For `CCCCC[C@H](O)C/C=C1/C(=O)C=C[C@@H]1C/C=C\CCCC(=O)OC`, the growth in the assay with SR leukemia was 0.159% (active); with OVCAR-8 ovarian, 13.8%; in the assay with OVCAR-5 ovarian, 129%; in the assay with OVCAR-4 ovarian it was 83.9%; in the assay with SK-OV-3 ovarian, 118%; in the assay with OVCAR-3 ovarian it was 11.6%. Moreover, the growth was 88% in the assay with HS 578T breast; 18.7% in the assay on NCI/ADR-RES ovarian; 69.3% in the assay on T-47D breast; 35.3% in the assay with BT-549 breast; -9.31% (active) in the assay on MDA-MB-435 melanoma; 16.1% in the assay on SW-620 colon. In addition, the growth in the assay with MCF7 breast is 18.6%; in the assay on HCT-116 colon, 13%; with HCC-2998 colon it was 77.8%; in the assay on KM12 colon, 16.5%.

On to `O=C(O)c1cn(C2CC2)c2cc(N3CCN(C(=O)Nc4nc(-c5ccccc5)cs4)CC3)c(F)cc2c1=O`, for which the growth is 4.63% (active) with SR leukemia; 13.8% with OVCAR-8 ovarian; 50.3% in the assay with OVCAR-5 ovarian; 62.4% with OVCAR-4 ovarian; 14.7% in the assay with SK-OV-3 ovarian; 7.8% (active) in the assay on OVCAR-3 ovarian. In addition, the growth was 40.6% in the assay with HS 578T breast; 76.7% in the assay on NCI/ADR-RES ovarian; 23.2% in the assay on T-47D breast; 10.3% in the assay with BT-549 breast; 21% in the assay with MDA-MB-435 melanoma; 29.4% in the assay on SW-620 colon. In addition, the growth with MCF7 breast was 7.78% (active); in the assay on HCT-116 colon it was 17.5%; with HCC-2998 colon, 34.4%; with KM12 colon it was 13.8%.

Consider `CN1C(=O)CNC(=O)[C@H](NC(=O)c2nc3ccccc3cc2O)CSSC[C@H]1C(=O)NCCc1nc2ccccc2cc1O`, for which the growth was -41.8% (active) with SR leukemia; 92.2% in the assay on OVCAR-8 ovarian; 129% in the assay on OVCAR-5 ovarian; 90.7% in the assay with OVCAR-4 ovarian; 117% in the assay on SK-OV-3 ovarian; 19.5% with OVCAR-3 ovarian. Moreover, the growth is 92.3% in the assay on HS 578T breast; 105% in the assay with NCI/ADR-RES ovarian; 65.3% in the assay on T-47D breast; 79.4% with BT-549 breast; 42.4% in the assay with MDA-MB-435 melanoma; 34% in the assay on SW-620 colon. In addition, the growth in the assay on MCF7 breast is 47.5%; with HCT-116 colon, 80%; in the assay with HCC-2998 colon, 67.7%; with KM12 colon, 30%.

Consider `C=CCNc1ccc2c3c(cccc13)C(=O)N(N1C(=O)c3cccc4cccc(c34)C1=O)C2=O`, for which the growth is 109% in the assay with RPMI-8226 leukemia; 100% in the assay with OVCAR-8 ovarian; 101% with OVCAR-5 ovarian; 107% in the assay with OVCAR-4 ovarian; 108% in the assay with SK-OV-3 ovarian; 103% with IGROV1 ovarian. In addition, the growth with OVCAR-3 ovarian was 108%; with HS 578T breast it was 97.2%; in the assay with NCI/ADR-RES ovarian, 101%; with T-47D breast, 96.5%; with BT-549 breast, 105%; in the assay with MDA-MB-435 melanoma it was 101%. Further, the growth with SW-620 colon was 108%; with MCF7 breast, 87.4%; in the assay on HCT-116 colon it was 99.6%; in the assay on HCC-2998 colon, 107%; in the assay on KM12 colon it was 105%.

In the case of `CCn1cnc2c1c(=O)[nH]c(=O)n2CC1CCC(CNS(=O)(=O)c2ccc(OC3CCOCC3)c(F)c2)CC1` (stereo not drawn), the growth with SR leukemia is 49.6%; with OVCAR-8 ovarian, 60.5%; with OVCAR-5 ovarian, 64.1%; in the assay on OVCAR-4 ovarian, 42%; with SK-OV-3 ovarian, 31.9%; in the assay on OVCAR-3 ovarian it was 60.5%. Besides, the growth was 15.9% in the assay with HS 578T breast; 95.8% with NCI/ADR-RES ovarian; 19.9% with T-47D breast; 72.7% with BT-549 breast; 65.1% in the assay with SW-620 colon; 26.7% in the assay on MCF7 breast. Moreover, the growth in the assay on HCT-116 colon is 49.2%; in the assay with HCC-2998 colon, 63.9%; with KM12 colon, 59.9%.

Consider `O=C1NC(=O)C(Cn2cnc3ccccc32)N1` (stereo not drawn), for which the growth in the assay on RPMI-8226 leukemia is 99.5%; in the assay on OVCAR-8 ovarian it was 106%; in the assay on OVCAR-5 ovarian, 110%; in the assay with OVCAR-4 ovarian, 105%; in the assay with SK-OV-3 ovarian it was 101%; with IGROV1 ovarian, 105%. Besides, the growth is 103% with OVCAR-3 ovarian; 107% with HS 578T breast; 101% in the assay on NCI/ADR-RES ovarian; 106% in the assay with T-47D breast; 110% with BT-549 breast; 100% in the assay on MDA-MB-435 melanoma. Also, the growth is 99.3% with SW-620 colon; 92.1% in the assay with MCF7 breast; 109% in the assay on HCT-116 colon; 103% in the assay on HCC-2998 colon; 102% in the assay with KM12 colon.

For `Oc1ccc(Cl)cc1Cc1cc(Cl)cc(Cl)c1O`, the growth in the assay with RPMI-8226 leukemia was 0.811% (active); in the assay on OVCAR-8 ovarian, 73.4%; in the assay with OVCAR-5 ovarian it was 92.3%; in the assay with OVCAR-4 ovarian, 17.5%; in the assay on SK-OV-3 ovarian it was 70.8%; with IGROV1 ovarian, 66%. Also, the growth with OVCAR-3 ovarian was -8.34% (active); in the assay on HS 578T breast it was -14.8% (active); with NCI/ADR-RES ovarian it was 24.6%; in the assay on T-47D breast, 40.7%; in the assay with BT-549 breast it was -11.4% (active); with MDA-MB-435 melanoma, 15.4%. Moreover, the growth with SW-620 colon is 28%; in the assay with MCF7 breast it was 60.1%; with HCT-116 colon, 37.1%; in the assay on HCC-2998 colon, 70.6%; with KM12 colon it was 37.6%.

Take `Cc1cc(N2CCCC2)nc(N(CCCNc2ccnc3cc(Cl)ccc23)Cc2ccccn2)n1`: the growth with RPMI-8226 leukemia was 28%; in the assay on OVCAR-8 ovarian, 49.2%; in the assay with OVCAR-5 ovarian it was 59.6%; with OVCAR-4 ovarian, 81%; with SK-OV-3 ovarian it was 76.5%; in the assay with IGROV1 ovarian it was 50.7%. Further, the growth with OVCAR-3 ovarian is 59.5%; in the assay with HS 578T breast, 72.6%; in the assay on NCI/ADR-RES ovarian, 39.2%; in the assay with T-47D breast, 68.6%; with BT-549 breast, 64.9%; in the assay with MDA-MB-435 melanoma, 19.1%. For the same compound, the growth in the assay with SW-620 colon is 44.5%; in the assay on MCF7 breast, 47.3%; with HCT-116 colon it was 16.3%; in the assay on HCC-2998 colon, 79.5%; in the assay on KM12 colon, 63.8%.

For `CNc1ccc(Nc2cccc(C)c2)c2c1C(=O)c1ccccc1C2=O`, the growth in the assay on RPMI-8226 leukemia is 74.3%; in the assay with OVCAR-8 ovarian, 99.6%; in the assay on OVCAR-5 ovarian, 91.4%; with OVCAR-4 ovarian, 81.6%; with SK-OV-3 ovarian, 86.4%; in the assay on IGROV1 ovarian it was 11.2%. For the same compound, the growth in the assay with OVCAR-3 ovarian was 110%; with HS 578T breast, 101%; in the assay on NCI/ADR-RES ovarian, 98.8%; in the assay on T-47D breast it was 40.9%; in the assay on BT-549 breast, 110%; with MDA-MB-435 melanoma, 135%. In addition, the growth in the assay with SW-620 colon is 85.4%; in the assay on MCF7 breast it was 10.2%; with HCT-116 colon, 92.4%; in the assay with HCC-2998 colon it was 88.5%; with KM12 colon it was 48.4%.
